# High-throughput results: PubChem, National Center for Advancing Translational Sciences (NCATS)
# This is a sample that favours compounds with a hit; in the whole collection about 8.1% have one here.
# RORgamma inh = qHTS for inhibitors of ROR gamma transcriptional activity | Drosophila S2 Gal4-RORgamma UAS-luciferase reporter, 20 h | Potency, µM (titrated, usually from 53.6 µM), for the others: top-dose activity change, negative = inhibition, usual class: inhibitors | 310,000 tested, 5.4% active | AID 2551, 2010 | Nuclear receptor ROR-gamma (Mus musculus), P51450; further: on the % scale 0 is the no-effect control and ±100 the full control effect; nearly all actives have a fitted effect of over 60% in size
# Target sequence (P51450 whole entry, looked up, the tested form may be a part): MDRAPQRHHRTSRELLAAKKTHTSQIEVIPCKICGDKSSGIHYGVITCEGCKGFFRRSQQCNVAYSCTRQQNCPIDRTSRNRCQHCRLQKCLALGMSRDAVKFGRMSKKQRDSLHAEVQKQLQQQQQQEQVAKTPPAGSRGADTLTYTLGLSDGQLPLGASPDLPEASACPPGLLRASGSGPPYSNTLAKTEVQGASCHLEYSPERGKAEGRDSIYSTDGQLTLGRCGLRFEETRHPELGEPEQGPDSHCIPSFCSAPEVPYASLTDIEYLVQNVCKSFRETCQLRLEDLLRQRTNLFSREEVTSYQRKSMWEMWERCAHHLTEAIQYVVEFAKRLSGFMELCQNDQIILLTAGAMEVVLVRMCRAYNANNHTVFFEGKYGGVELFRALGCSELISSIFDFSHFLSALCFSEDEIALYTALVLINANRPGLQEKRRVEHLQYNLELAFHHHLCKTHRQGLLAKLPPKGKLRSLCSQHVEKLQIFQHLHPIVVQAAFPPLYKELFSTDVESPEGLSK
#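 ROR gamma transcriptional activity was tracked as Gal4-UAS luciferase output in stably transfected Drosophila Schneider cells, with compound added 1 hr before 700 uM copper sulfate induction and a 20 hr ambient-temperature incubation.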
# VP16 counter = VP16 counterscreen qHTS for inhibitors of ROR gamma transcriptional activity; Potency, µM (doses to about 53.6 µM), for inactives: at the top dose activity, negative = inhibition, actives largely listed as inhibitors; 310,000 tested, 3.5% active; Drosophila S2 Gal4-VP16 UAS-luciferase, luminescence, 20 h; AID 2546, 2010;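 further: Gal4-VP16 expression switched on by copper sulfate through the metallothionein promoter; on the % scale 0 is the no-effect control and ±100 the full control effect; nearly all actives have a fitted effect of over 50% in size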
# Epigenetic derep = Quantitative High-Throughput Screen for Regulators of Epigenetic Control. murine LDR cells, GFP reporter derepression, 30 h. Potency, µM (top dose mostly 53.9 µM), inactives show at the top dose GFP activation, usual class: activators. 280,000 tested, 0.2% active. AID 1865, 2009; further: % of control where 0% means no effect; nearly all actives have a fitted effect of over 60% in size
#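 Murine LDR cells bearing a silenced CMV-driven GFP reporter were exposed to compound for 30 h at 37 C. After PBS washes, GFP-positive cells (20-120 um objects) counted by laser-scanning microplate cytometry.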
# ClpP mod = qHTS Assay for Activators of ClpP; ATP-dependent Clp protease proteolytic subunit (Bacillus subtilis (strain 168)), P80244; purified B. subtilis ClpP, FRET peptide cleavage, 20 min; Potency, µM (doses to about 57.5 µM), without a hit: top-dose activity change, negative = active; 340,000 tested, 1.9% active; AID 651965, 2013; active means well fitted falling curve with a large enough effect; inconclusive means small, poorly fitted or top-dose-only effect; inactive means no such curve, though single readings can be large or run the other way; further: the source files actives as falling curves though it sought activators and does not explain the sign; nearly all actives have a fitted effect of over 65% in size
# Target sequence (P80244 whole entry, looked up): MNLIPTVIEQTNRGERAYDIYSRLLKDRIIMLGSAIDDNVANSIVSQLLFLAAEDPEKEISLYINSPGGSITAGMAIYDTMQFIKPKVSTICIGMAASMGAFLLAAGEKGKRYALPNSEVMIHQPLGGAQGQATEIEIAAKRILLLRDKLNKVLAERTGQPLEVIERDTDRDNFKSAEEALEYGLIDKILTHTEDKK
#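 FRET quenching reversal measured ClpP activation: 10 microg/mL B. subtilis ClpP at pH 8 with the FRET-FV decapeptide, read at 430 nm after 320 nm excitation. The 20-min minus 0-min signal was scaled between DMSO/no-enzyme wells and ADEP (5.8 microM final).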
# PINK1 modulator = A Quantitative High throughput Screen to Identify Chemical Modulators of PINK1 Expression; PINK1 immunofluorescence, high-content cytometry, 24 h; Potency, µM (top dose mostly 76.6 µM), for the others: top-dose activation (PINK1 increase), most hits filed as activators; 410,000 tested, 0.2% active; active means well fitted activation curve with a large enough effect; inconclusive means small, poorly fitted or top-dose-only effect; cell line not stated here; further: % of control where 0% means no effect; nearly all actives have a fitted effect of over 65% in size
#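 Measures PINK1 amount and localization on or inside mitochondria by immunofluorescence. Stable cells get compounds at 5 concentrations for 24 hours before fixation and staining; CCCP controls included.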
# Sfp PPTase inh = qHTS Assay for Inhibitors of Bacillus subtilis Sfp phosphopantetheinyl transferase (PPTase) | Potency, µM, inactives show largest response in the series, negative = inhibition, actives largely listed as inhibitors | 4'-phosphopantetheinyl transferase ffp (Bacillus subtilis), Q9F4F7 | AID 1490, 2009 | 310,000 tested, 3.5% active | Biochemical Sfp PPTase activity, qHTS;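 further: the enzyme is Sfp with the accession as filed and its product quenches rhodamine fluorescence; 0% = enzyme reaction without inhibitor and -100% = no enzyme wells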
#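 Sfp 15 nM + cpd, 15 min RT; start w/ rhodamine-CoA 5 uM, BHQ-2-YbbR 12.5 uM (final); 50 mM Hepes pH 7.6, 10 mM MgCl2, 0.01% NP-40, 0.01% BSA; read 525/598 nm at 0 and 30 min.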
# Starred values were filed as active, the others as inactive; ? = inconclusive; / = no result shown; [ ] = dose if it differs, or a comment. Unless noted, the call rests on the fitted dose curve; in most records, active means well fitted curve in the direction sought with a large enough effect; inconclusive means small, poorly fitted or top-dose-only effect, or another doubt; inactive means no such curve, though single readings can be large; an effect the other way counts as inactive or inconclusive. Potency means the concentration at half of the fitted maximal effect.
SMILES,RORgamma inh,VP16 counter,Epigenetic derep,ClpP mod,PINK1 modulator,Sfp PPTase inh
COC(=O)c1ccc(COc2ccc3ccc(=O)oc3c2)o1,35.8%,-9.0%,/,3.0%,1.6%,16.9%
Cc1cccc(NC(=S)N=Nc2c(O)n(C)c3ccc(S(=O)(=O)N4CCOCC4)cc23)c1,0.126µM*,0.708µM*,0.0%,0.5%,-0.9%,-7.3%
O=[N+]([O-])c1cccc(-c2ccc(/C=N/NC(=S)NCc3ccco3)o2)c1,0.447µM*,3.16µM*,0.0%,/,6.8%,?
C/C(=N\NC(=O)c1ccccc1)c1c(C)[nH]n(-c2ccccc2)c1=O,0.891µM*,1.26µM*,/,/,-0.4%,22.1%
CCOC(=O)c1cc(S(=O)(=O)Nc2ccc(Br)c(C)c2)[nH]n1,/,/,-1.7%,1.8%,1.2%,/
CCC1=NN(C(=O)C(=O)Nc2ccccc2OC)C(O)(C(F)(F)F)C1 (stereo not drawn),12.6µM*,?,0.0%,1.6%,-5.4%[38.3 µM],5.3%
CCOc1ccc(C(F)(F)F)cc1NC(=O)c1ccc(OC)c([N+](=O)[O-])c1,-11.6%,-23.8%,0.5%,-2.5%,/,-3.2%
Cc1ccc(-n2c(-c3ccc(Cl)cc3)n[nH]c2=S)c(C)c1,1.41µM*,1.12µM*,/,-19.4%,2.4%,-7.5%
COc1ccc(Cl)cc1-c1cc2c(c(OC)c1)OCCN(Cc1cccn1-c1nccs1)C2,/,/,/,/,-1.3%,/
CCC1=NN(C(=O)CCc2ccccc2)C(O)(C(F)(F)F)C1 (stereo not drawn),12.6µM*,?,-2.3%,-2.3%,3.1%[38.3 µM],-10.4%
O=C(c1ccc(-c2ccc([N+](=O)[O-])cc2Cl)o1)N1CCOCC1,9.8%,?,-0.8%[10.1 µM],/,11.1%,39.8µM*
Cc1ccc(NC(=O)CN2C(=O)S/C(=C\c3cccn3-c3cccc(C(=O)O)c3)C2=O)c(C)c1,20.5%,5.8%,-1.9%,-5.3%,0.4%,50.1µM*
CCc1ccc(NC(=O)CSc2nnc(-c3ccccc3)n2C)cc1,/,/,/,-0.7%,-1.1%,/
c1ccc(-n2nnnc2SCc2cn3ccccc3n2)cc1,0.6%,-18.2%,0.0%,-5.5%,-1.4%,-27.5%
O=C(NCc1n[nH]c(=S)n1-c1cccc(C(F)(F)F)c1)c1ccc(S(=O)(=O)N2CCCC2)cc1,-29.6%,1.9%,-0.3%,1.2%,4.8%,-13.7%
COC(=O)c1ccc2c(=O)n(Cc3ccc(C(=O)NCCCN4CCC(C)CC4)cc3)c(=S)[nH]c2c1,?,?,5.6%,/,2.1%,-6.9%
COc1ccc(C=CC(=O)c2ccc(OC)c(OC)c2)cc1O,/,/,/,-2.0%,-1.3%,/
CCCCc1cc(=O)oc2cc(OCC(=O)N(CC)CC)c(Cl)cc12,0.6%,-7.1%,0.0%,3.8%,1.4%,-12.2%
CCC(COC(C)=O)Nc1nc2c([nH]1)c(=O)n(C)c(=O)n2C (stereo not drawn),-5.2%,-9.5%,1.1%,/,-1.2%,2.1%
CC(=O)Nc1ccc(S(=O)(=O)NCCC(=O)Nc2cccc(Cl)c2)cc1,9.9%,3.5%,/,/,3.4%,8.5%
FC(F)(F)c1cccc(NC(=S)Nc2ccc(Cl)cc2Cl)c1,?,-25.3%,0.0%,-0.6%,?,?
Cc1ccc(C(=O)O/N=C/c2c(Cl)n(C)c3ccccc23)cc1,-22.5%,-6.1%,0.0%,-0.8%,-0.9%,11.3%
CCC(C)n1c(=S)[nH]c2ccccc2c1=O (stereo not drawn),0.891µM*,4.47µM*,-1.5%,/,8.3%,6.3%
CC(NC(=O)c1cnn2c1NC(=C1CC1)C=C2C(F)F)c1ccncc1 (stereo not drawn),/,/,/,-15.3%,-1.0%,/
COc1ccc(N(CC(=O)NCc2ccccc2Cl)S(=O)(=O)c2c(C)nn(C)c2C)cc1,/,/,4.9%,-0.1%,0.5%,/
SMILES,RORgamma inh,VP16 counter,Epigenetic derep,ClpP mod,PINK1 modulator,Sfp PPTase inh
CCN(CC)C(=O)c1sc(NC(=O)C(C)Sc2nc(-c3ccccc3)cc(C(F)(F)F)n2)c(C(=O)OC)c1C (stereo not drawn),/,/,0.8%,-4.9%,6.3%,/
N#C/C(=C(/O)CCl)c1nc2c(s1)CCc1ccccc1-2,-36.3%,-25.6%,/,-2.4%,-2.7%,56.2µM*
CN(C)c1ccc(NC2=C([N+](=O)[O-])CS(=O)(=O)C2)cc1,?,?,15.8µM*,1.7%,2.2%[38.3 µM],?
CCOc1ccccc1NC(=S)N1CCN(c2ccc(OC)cc2)CC1,11.2µM*,17.8µM*,/,1.2%,1.2%,10.9%
CCn1c(C)nc2cc(C(=O)N/N=C/c3cccc(O)c3O)ccc21,2.24µM*,11.2µM*,4.8%,/,6.9%,6.0%
Cc1cc(C)cc(NC(=O)CSc2ccc(-c3ccco3)nn2)c1,?,1.3%,0.2%,-3.9%,1.8%,22.4µM*
CC(C)Cn1c2c(c(O)c(C(=O)Nc3ccc(F)cc3)c1=O)CCCC2,4.8%,-11.5%,-3.8%,-1.9%,1.7%,-6.5%
Cc1c(C(=O)Nc2ccccc2)sc2nc(-c3cc4cc(Cl)ccc4oc3=O)[nH]c(=O)c12,/,/,0.0%,-4.9%,3.4%,/
Cc1ccc(C)n1-c1c(C(=O)NCCC(C)C)sc2ncccc12,/,/,-0.9%,3.0%,4.3%,/
Cc1ccsc1C1Nc2ccccc2C(=O)N1O (stereo not drawn),15.8µM*,?,-0.9%,-1.7%,1.7%,-17.4%
Oc1ccc(/C=N/Nc2nccnc2Cl)cc1,8.3%,0.1%,-0.8%,-2.5%,0.9%,-29.7%
CCOc1cc(-c2ccc(OC(=O)c3ccccc3F)cc2)cc(=O)c2c(C)oc(C)c12,/,/,?,-2.8%,0.0%,/
COc1ccc(NC(=O)c2cc(-c3ccc(OC)c(OC)c3)on2)cc1OC,25.0%,-10.0%,-1.0%,22.4µM*,-5.3%[38.3 µM],2.3%
c1cncc(-c2nn3c(Cn4cnc5ccccc54)nnc3s2)c1,?,-16.6%,-15.9%,-0.3%,/,-82.9%
CCOC(=O)C(=CNc1nc(-c2ccccc2)c(C(=O)Nc2ccc(-c3ccccc3)cc2)s1)C(=O)OCC,7.3%,1.2%,/,12.6µM*,11.5%,14.6%
CCN1CCN(C(c2ccc(SC)cc2)c2c(O)cc(C)n(Cc3ccco3)c2=O)CC1 (stereo not drawn),/,/,1.2%,-12.9%,-0.5%,/
CC(=O)NC(=S)Nc1cc(C(F)(F)F)ccc1N1CCOCC1,12.6µM*,?,-2.0%,2.2%,1.3%,0.2%
COc1ccc(-n2c(C)cc(/C=N/Nc3nnc(C)n3N)c2C)cc1,?,?,-1.0%,-4.8%,1.5%,31.6µM*
CCN(CC)S(=O)(=O)c1ccc(Oc2ccc(S(=O)(=O)N(CC)CC)cc2)cc1,?,7.08µM*,-1.0%,-0.1%,-1.1%[38.3 µM],15.3%
Oc1ccc(/C=C/c2ccc3ccccc3n2)cc1,7.94µM*,11.2µM*,-0.4%,4.1%,2.9%,-19.1%
Cc1occc1C(=O)N/N=C/c1ccc(N(C)C)cc1,10µM*,?,3.3%,/,17.5%,0.1%
CCC(=O)NC(Nc1sc2c(c1C(=O)OC)CCC2)C(Cl)(Cl)Cl (stereo not drawn),-3.0%[10 µM],-0.6%,-0.1%,1.3%,?,20µM*
